# In PubChem BioAssay AID1851 (National Center for Advancing Translational Sciences (NCATS), 2009):
# “And” between values parts separate entries of the source, which are not always exact repeats. Equal entries are not always repeated. Out of some 16,000 compounds screened, about 5,100 (32%) were called active. Another 25% or so got no clear call; they are omitted. The list shows a part of the results. Unmarked numbers belong to inactive results. Calls follow the shape of the dose curve; as a rule, active = well fitted curve in the direction sought with a large enough effect; inconclusive = small, poorly fitted or top-dose-only effect, or effect the other way; inactive = no such curve, though single readings can be large or run the other way.
# Molecular target: Cytochrome P450 3A4 (Homo sapiens) (UniProt P08684)
# Test: Cytochrome panel assay with activity outcomes
# Conditions: recombinant CYP, pro-luciferin dealkylation, luminescence, p450-cyp3a4; series mostly up to 57.1 µM; activity, negative = inhibition: at the top concentration
# % is scaled to controls: 0 for no effect and ±100 for the full control effect.
# Chain of Cytochrome P450 3A4 (Homo sapiens) (P08684 whole entry, looked up): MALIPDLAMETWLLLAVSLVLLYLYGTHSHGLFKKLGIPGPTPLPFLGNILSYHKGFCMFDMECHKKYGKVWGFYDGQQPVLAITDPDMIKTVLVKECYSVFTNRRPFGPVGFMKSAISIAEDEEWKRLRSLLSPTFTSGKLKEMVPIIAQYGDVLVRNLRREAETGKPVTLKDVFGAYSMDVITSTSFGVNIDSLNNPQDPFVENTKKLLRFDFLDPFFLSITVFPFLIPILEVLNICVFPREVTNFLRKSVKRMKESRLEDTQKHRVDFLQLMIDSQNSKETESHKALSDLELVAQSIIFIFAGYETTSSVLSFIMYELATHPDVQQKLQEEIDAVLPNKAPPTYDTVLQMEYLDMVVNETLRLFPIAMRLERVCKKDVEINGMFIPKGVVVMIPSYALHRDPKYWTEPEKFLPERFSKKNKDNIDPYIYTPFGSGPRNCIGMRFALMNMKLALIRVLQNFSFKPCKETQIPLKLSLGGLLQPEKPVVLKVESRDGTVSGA
Structure (SMILES),"activity, negative = inhibition",AC50
CCOc1ccccc1OCCOc1ccc(F)cc1,-15%,
C[C@@]1(C(=O)O)CCC[C@@H]1C(=O)O,-5.72% [at 11.4 µM],
Cc1c(Br)c([N+](=O)[O-])nn1C(C)C(=O)Nc1nccs1 (stereo not given),,20 µM (active)
COc1cccc(-c2cc(C(F)(F)F)n3ncc(S(=O)(=O)c4ccccc4)c3n2)c1,,3.98 µM (active)
CN(C)CCNCCN,-3.91% [at 11.4 µM],
COc1cc(C)ccc1OCCCOc1ccccc1Br,3.33% [at 2.29 µM],
CCn1c(SCC(=O)c2ccc3ccccc3c2)nnc1-c1cccs1,,3.98 µM (active)
CCOC(=O)NNc1nncc2ccccc12,3.81% [at 25.6 µM],
CN(C)c1ncc2nc(CCc3ccccc3)c(=O)n(-c3ccccc3)c2n1,,6.31 µM (active)
CN(C)c1ccc(-c2cncnc2Nc2ccccc2)cc1,,0.631 µM (active)
Cc1nc2ccccc2n1CC(=O)N/N=C\C=C\c1ccccc1,12.7%,
O=C(Nc1nccs1)c1sc2cc(Cl)ccc2c1Cl,,10 µM (active)
CNC(=S)Nc1ccc(Nc2ccccc2)cc1,-26%,
Cc1ccccc1Oc1ccc(-c2nc(N)nc(N)n2)cc1,4.65%,
Cc1ccccc1-c1nccc(NCc2cccs2)n1,,2 µM (active)
NS(=O)(=O)c1ccc(N=Nc2nc3[nH]cnc(=S)c3[nH]2)cc1,-11.9% [at 11.4 µM],
O=C(NCCCN1CCOCC1)c1cc(C(=O)C2CC2)c[nH]1,-2.72%,
N=C(N)SCc1nc2ccccc2c(=O)n1-c1ccccc1Cl,-15.4% [at 2.29 µM],
CN(C)C(=O)c1ccc(-c2nc(NCc3ccccc3)c3ccccc3n2)cc1,,15.8 µM (active)
Cc1ccc(COc2coc(CO)cc2=O)cc1,-20.6%,
Cc1ccc(S(=O)(=O)N2CCN(C(=O)c3ccccc3)C2C(C)C)cc1 (stereo not given),,2 µM (active)
Cc1ccc(-n2ncc3c2ncn2nc(-c4ccco4)nc32)c(C)c1,2.26%,
CN(C)Cc1ccccc1-c1nc(N(C)C)c2ccccc2n1,-28%,
Cn1ncc([N+](=O)[O-])c1C(=O)N1CCOCC1,-9.46% [at 2.29 µM],
COc1ccc(S(N)(=O)=O)cc1C(=O)NCCCN1CCN(c2ccc(C)cc2)CC1,1.35% [at 2.29 µM],
COc1ccccc1-c1cc(NCc2cnc(C)cn2)ncn1,-29.9%,
CN1CCN(CC(O)c2ccccc2)CC1 (stereo not given),-0.756%,

Structure (SMILES),"activity, negative = inhibition",AC50
Cc1ccc(NC(=O)N/C=C/c2ccc(Cl)cc2)cc1,,0.0501 µM (active)
CN(C)/C=N/c1ncc(C(=O)c2ccc3ccccc3c2)s1,-17%,
CC1(C)C(=O)C(c2ccccc2)=C2CN3C(=O)N(CCc4ccccc4)C(=O)C3(Cc3ccc(C(F)(F)F)cc3)C=C21 (stereo not given),,2 µM (active)
C=C(C)C(=O)N1CC2(CC(c3cccc(NC(=O)c4ccccc4)c3)=NO2)C[C@@H]1C(N)=O (stereo not given in full),14.3%,
CCOc1c2ccc(C(=O)NCc3ccc(OC(F)(F)F)cc3)cc2nn1C,16.7% [at 2.29 µM],
CC(C)N1CCN(c2ccc(OC[C@@H]3CO[C@@](Cn4cncn4)(c4ccc(Cl)cc4Cl)O3)cc2)CC1,,1.58 µM (active)
CCCCC#Cc1nc(NC)c2ncn([C@@H]3O[C@@H](CO)[C@H](O)[C@H]3O)c2n1,-29%,
CCc1c2c(nc3cccc(OC)c13)OC(CC)C2 (stereo not given),-7.79%,
Nc1ccc(-c2nc3c(Cl)c(N)ccc3[nH]2)cc1,,1 µM (active)
CCCC12CN3CC(CCC)(CN(C1)C3C(O)C(O)C(O)CO)C2=O (stereo not given),0.643% [at 11.4 µM],
COc1ccccc1COC(=O)Nc1c(C)nn(C)c1Cl,,15.8 µM (active)
O=C(N/N=C/c1ccco1)c1ccccn1,-1.69%,
Cc1cccc(CNc2nc(-c3ccoc3)nc3ccccc23)c1,,6.31 µM (active)
COc1cccc(CN2CCN(Cc3cc(OC)c(OC)cc3[N+](=O)[O-])CC2)c1,-15.7% [at 2.29 µM],
CC1=NC(C)(C)Cc2ccccc21,-15.9%,
Cn1c(=O)c(-c2cccs2)nc2cnc(Oc3ccccc3)nc21,7.32%,
CCOc1ccc(/C=C/C2=Cc3c(sc(NC(=O)CSc4n[nH]c(N)n4)c3C#N)C(C)(C)C2)cc1,,15.8 µM (active)
COC1=C(OC)C(=O)c2ccccc2C1=O,,20 µM (active)
COC(=O)c1c(NC(=O)CC2Nc3ccccc3NC2=O)sc(C)c1C (stereo not given),,3.55 µM (active)
N#Cc1ccccc1-c1ccc2ncnc(NCCN3CCOCC3)c2c1,,10 µM (active)
NNC(=O)CNC(c1ccccc1)c1cc(Br)ccc1NC(=O)c1ccccc1Br (stereo not given),,0.794 µM (active)
N=C(N)[C@H](N=Nc1ccccc1)C(N)=O,-11.5% [at 11.4 µM],
CCOC(=O)c1cccc(C(=O)OCC)n1,-1.92%,
O=C(c1cc(C(F)(F)F)cc(C(F)(F)F)c1)N1CCC[C@@]2(CCN(Cc3ccccc3)C2)C1,,5.01 µM (active)
CCCCc1c2ccccc2nc2[nH]c3ccccc3c12,,15.8 µM (active)
COc1ccc(CNC(=O)c2csc(Cc3ccc(Cl)cc3)n2)cc1,,3.55 µM (active)
Cc1noc(C)c1-c1nc(N2CCN(C)CC2)c2ccccc2n1,-26.4%,

Structure (SMILES),"activity, negative = inhibition",AC50
C[C@](N)(C(=O)O)c1ccc(-c2nn[nH]n2)cc1,-6.26%,
CCC(C)C(NC(=O)OCc1ccccc1)C(=O)OCN1C(=O)c2ccccc2C1=O (stereo not given),,7.08 µM (active)
Cc1ccc(C)c(Cn2c(C(=O)OC(C)C)cc3c2ccn3C)c1,,7.94 µM (active)
CCCCN(C)Cc1c(C)[nH]c2ccc(Cl)cc2c1=O,-22.9%,
NC(=O)CNC(=O)[C@@H]1CC2(CC(c3cccc([N+](=O)[O-])c3)=NO2)CN1C(=O)c1ccccc1 (stereo not given in full),8.44% [at 2.29 µM],
NCCCCCCNS(=O)(=O)c1cccc2ccccc12,,6.31 µM (active)
Cc1cccc2c(SCC(=O)NCC3CCCO3)nc(-c3ccc(F)cc3)nc12 (stereo not given),-23.2%,
CC(=O)OC[C@@H]1O[C@@H](O/N=C2/C[C@@H](O)[C@@H](O)[C@@H]3[C@H]4C(=O)N(c5ccc(F)cc5F)C(=O)[C@@H]4CC[C@@H]23)[C@H](OC(C)=O)[C@H](OC(C)=O)[C@@H]1OC(C)=O,-27.1% [at 11.4 µM],
CCC(C)(C(=O)NC1CCCC1)N(CC1CCCO1)C(=O)c1ccc2c(c1)OCO2 (stereo not given),,3.98 µM (active)
CC(=O)NCCNc1nc(-c2ccc(C(=O)N(C)C)cc2)nc2ccccc12,3.16%,
CCCC[C@@H]1C[C@H]1C(NC(=O)c1ccco1)c1ccc(-c2ccccc2)cc1 (stereo not given in full),,15.8 µM (active)
Cc1cnc(CNc2nc(-c3ccccc3C(F)(F)F)nc3ccccc23)cn1,,5.01 µM (active)
CCN(CC)C(=O)C(=O)N/N=C/c1cccc(Br)c1,-20.6%,
COC(=O)Nc1nc2ccc(SC(C)C)cc2[nH]1,7.47% [at 25.6 µM],
Cc1cc(C)c(C#N)c(Oc2ccccc2)n1,-18.2% [at 11.4 µM],
O=C(NCCN1CCOCC1)c1ccc2ccccc2c1,-4.73%,
O=C1C[C@@H](O)[C@@H](O)[C@H]2[C@@H]3C(=O)N(Cc4ccccc4)C(=O)[C@@H]3CC[C@H]12,-12.1% [at 11.4 µM] and -10.8% [at 11.4 µM],
O=S(=O)(c1ccccc1)N1CCC2(CCCN(c3ncccn3)C2)CC1,,12.6 µM (active)
NC(=O)c1ncn([C@@H]2O[C@@H](CO)[C@@H](O)[C@H]2O)c1O,-3.29%,
O=C(O)C(Sc1ccc(Cl)cc1)Sc1ccc(Cl)cc1,12.3% [at 11.4 µM],
CCOC(=O)N1CCN(C(=O)c2ccc(Cl)c(S(=O)(=O)N3CCOCC3)c2)CC1,-3.04% [at 2.29 µM],
O=C(CSCc1ccccc1)Nc1cccc(C(=O)Nc2ccccc2C(=O)O)c1,,14.1 µM (active)
Cc1cc(NC(=O)c2ccccc2Cl)c(C(C)C)cc1O,,25.1 µM (active)
COc1ccc(CN2CCN(C(=O)CC(C)C)CC2)c(OC)c1OC,-28.6%,
COc1ccc(C(NC(=O)c2ccc(-c3ccccc3)cc2)c2ccccc2)cc1 (stereo not given),,0.0355 µM (active)
N#Cc1ccc(OC(=O)c2ccc(N=C(N)N)cc2)cc1,-10.9% [at 11.4 µM],
COc1cccc(OC)c1C(=O)NC(=S)N1CCN(c2ccc(C(F)(F)F)cc2[N+](=O)[O-])CC1,-16.4% [at 2.29 µM],

Structure (SMILES),"activity, negative = inhibition",AC50
Cc1nc2c(C(=O)NCc3ccc4c(c3)OCO4)c[nH]n2c(=O)c1Cc1ccccc1F,,2.24 µM (active)
Cc1cnc(CNc2ccnc(-c3cccnc3)n2)cn1,,5.01 µM (active)
O=C(O)c1ccccc1N/N=C\c1ccnc2ccccc12,-0.0882% [at 2.29 µM],
CC(=O)N1CCC2(CCN(Cc3ccncc3)CC2)CC1,,inactive
CC1(C)OC[C@@H]2O[C@H](n3cnc4c(N)nc(Cl)nc43)[C@@H](OS(C)(=O)=O)[C@@H]2O1,-4.98% [at 11.4 µM],
O=S1(=O)C=C(Oc2ccc3ccccc3c2)c2ccccc21,0.516%,
Cc1cccc(-c2nnc(SCc3ccccc3)o2)c1,-29.6%,
CC(C)c1nnc(NC(=O)c2sc3ccccc3c2Cl)s1,7.5%,
CCNc1ncc2nc(-c3ccc(F)cc3)c(=O)n(CCC#N)c2n1,-24.5%,
Cc1nc2ccccc2nc(C)c1=NO,-12.4%,
OC[C@@H]1O[C@@H](n2cnc3c(NC4CCCCC4)ncnc32)[C@@H](O)[C@H]1O,-10.8%,
CCN1C(=O)[C@H]2[C@@H]3[C@H](O)[C@H](O)CC(=O)[C@H]3CC[C@H]2C1=O,-13.1% [at 11.4 µM] and -13% [at 11.4 µM],
CC(C)C(=O)NCCc1nc2ccccc2n1CCCOc1ccc(Cl)cc1,,11.2 µM (active)
CCOC(=O)c1c(-c2ccc(C)o2)csc1NC(=S)NC(=O)N(C)C,,15.8 µM (active)
O=C(c1cccc(F)c1)N1CCC[C@@]2(CCN(c3cccc(-c4ccccc4)c3)C2)C1,,7.94 µM (active)
CN(CCO)Cc1ncccc1O,-9.73% [at 11.4 µM],
O=P(Cc1cc[n+]([O-])cc1)(c1ccccc1)c1ccccc1,,14.1 µM (active)
CCOC(=O)C(=Cc1ccc(F)cc1)C(=O)OCC,11.9%,
CC[C@](N)(C(=O)O)C(C)C,-7.26% [at 11.4 µM],
Cc1ccc(-[n+]2cc(=O)o[nH]2)cc1,-10.5% [at 11.4 µM],
CCCCC[C@H](O)c1cccc(OCc2ccc3ccccc3n2)c1,,12.6 µM (active)
c1cncc(-c2ccc3ncnc(NCCN4CCOCC4)c3c2)c1,,12.6 µM (active)
CCN1C(=O)[C@H]2[C@H]3[C@H](O)[C@H](O)C/C(=N/OCC(C)C)[C@@H]3CC[C@@H]2C1=O,-6.7% [at 11.4 µM],
FC(F)(F)c1nc2ccccc2nc1N/N=C\c1ccccc1,,15.8 µM (active)
